Among all 48,000 compounds or so, about 13,000 (27%) showed an effect of 50% or more. The list shows a part of the results.
Tested on: Wolbachia pipientis
Test: Anti-Wolbachia Cell-Based Screen
Assay type: functional
Set-up: scale not given: in the data most compounds retested in dose-response had high values
Settings: 5 µM

SMILES | Percent Effect
Cc1nc(CCCNC(=O)Nc2cc(F)cc(F)c2)n[nH]1 | 105.8%
COCc1cn([C@@H]2c3ccccc3C3(CCNCC3)[C@H]2O)nn1 | -6.385%
O=C(c1ccsc1)N1CCc2c(COCc3ccncc3)cncc2C1 | 6.158%
CN(C)c1ccc(C(=O)N2CCCC2c2ccc(Cl)cc2)nn1 (centres undefined) | -0.3166%
CN(Cc1ccccn1)C(=O)c1ccc2c(c1O)OC(C)(C)C2 | -37.36%
CCN(CC)C(C)CNC(=O)c1cccnc1Oc1cccnc1 (centres undefined) | -104.8%
CC(C)c1cc(C(=O)N2CCC3(CCc4ccccc4C(=O)N3)C2)on1 (centres undefined) | 142.6%
CC(C)n1cc(C(=O)N2Cc3ccccc3OC3(CCOCC3)C2)cn1 | -9.745%
CCCc1nc(C(=O)NCCN2CCC(c3ccccc3C)C2)cs1 (centres undefined) | -11.15%
O=C1NCc2ccc(NC(=O)C3CCCN3c3nccs3)cc21 (centres undefined) | -9.996%
O=C(NCCCn1ccnc1)N1CCCC1c1cccs1 (centres undefined) | 8.272%
OC(CN(Cc1ccccc1)Cc1cccnc1)c1cccs1 (centres undefined) | -7.082%
O=C(CCN1CCOCC1)NC(Cc1ccsc1)c1nccs1 (centres undefined) | 146.7%
CC(C)(C)CN1CCN2C(=O)N(C3CCCCC3)C[C@H]2C1 | -7.444%
CC(C)(C)c1nc(CC(=O)NC2CCN(C3CC3)C2)cs1 (centres undefined) | -2.238%
CCCS(=O)(=O)N1CCO[C@H]2[C@@H](Oc3cccnc3)CC[C@@H]21.O=C(O)C(F)(F)F | 101.6%
CCCn1nc2c(cc1=O)CN(Cc1ncc(C(C)(C)C)o1)CC2 | 7.183%
Cc1cncc(C2CCCN(CC3CCC3)C2)n1 (centres undefined) | 105.7%
Cc1nc(O)cc(CCNC(=O)c2ccc(CN3CCCCC3)cc2)n1 | 2.411%
COc1cccc2c1OCC(CNC(=O)CN(C)C1CCCC1)C2 (centres undefined) | -4.207%
Cc1cnccc1CN(C)C(=O)c1ccc(Cn2cnnn2)cc1 | -17.07%
COCc1nc(C(=O)NS(=O)(=O)c2cc(F)ccc2F)cs1 | 4.131%
COc1ccc(CN(C)Cc2nc3c(cnn3C)c(=O)[nH]2)cc1OC | 10.06%
Cl.O=C(Cn1c(-c2ccco2)cc2cccnc21)N1CCCC1 | 109.6%
CN(Cc1nc(C(F)(F)F)cs1)C(=O)CCc1cccnc1 | 99.2%
CC(=O)N1CC(=O)N(c2cnn(C)c2)CC12CCN(Cc1nccs1)C2 (centres undefined) | -3.662%

SMILES | Percent Effect
c1cnc(OCc2nnc3n2CCN(CC2CC2)C3)nc1 | -18.49%
CC/N=c1\nc(NCC)nc2n1C(O)(Nc1ccc(C)cc1C)CS2 (centres undefined) | 134.3%
CNC(=O)CNC(=O)Nc1ccc(Br)c(F)c1 | -1.14%
CCN(CCc1nc2cc(C)ccc2[nH]1)C(=O)COC | 16.32%
CNc1cc(C2CCCN2Cc2ccccc2C(=O)O)ccn1 (centres undefined) | -9.621%
O=C(O)C(F)(F)F.O=C(O)C(F)(F)F.c1cncc(CN2CCOC(c3ncn4c(C5CC5)cccc34)C2)c1 (centres undefined) | -19.22%
CC(=O)N1CCCC(c2ccnc(Nc3cnccn3)c2)C1 (centres undefined) | 134%
COc1ccc(C(=O)N2C[C@@H](CN3CCCCC3)[C@@H](CO)C2)cc1Cl | -0.8846%
CC(=O)c1cc2ncc(C(=O)NC3CC3)cc2[nH]1 | 127.3%
CSCCC(C)NC(=O)CCN1C(=O)CCc2cc(F)ccc21 (centres undefined) | 2.729%
Cc1cc(-c2nn(C)c(Cl)c2CN2CCCCC(N)C2)no1 (centres undefined) | -8.809%
COc1cccc(OCC2CCCN(C(=O)CCCn3cccn3)C2)c1 (centres undefined) | -37.97%
O=C(NCC1CCCCC1)N1C[C@H]2C[C@H](C(=O)N3CCCC3)[C@@H](C1)O2 | -1.453%
CCN(Cc1cccc(-c2ccncc2)c1)S(C)(=O)=O | 22.59%
CN(CCNS(C)(=O)=O)CC(c1cccs1)N1CCOCC1 (centres undefined) | -6.912%
Cc1noc(C)c1CN(C)c1nc(C2CCCC2)nc2c1cnn2C | 118.2%
CSCC(C)(O)CNc1ncccc1C(F)(F)F (centres undefined) | 8.156%
Cc1ccc(C(N)=O)c(N2C[C@H]3OC(=O)N(C4CCCC4)[C@H]3C2)n1 | 112.7%
CC(C)Oc1ccc(CNC(=O)C2CCS(=O)(=O)C2)cn1 (centres undefined) | 23.43%
CN(C)CCN1C[C@@H]2CN(c3ccccc3)C[C@@H]2C1=O.O=C(O)C(F)(F)F | 89.24%
Cc1ccccc1C1CCN(CCn2cc(-c3nccn3C)nn2)C1 (centres undefined) | -7.795%
Cc1ccc(N2CCN(C(=O)CN3C[C@@H]4CC[C@H]3C4)CC2=O)cc1 | 111.2%
CNc1snc(C)c1C(=O)N1CCCC(n2ccnc2C(C)C)C1 (centres undefined) | 1.946%
Cc1cc(CNC(=O)NC(C)c2ccncc2)no1 (centres undefined) | -0.1893%
Cc1nc2[nH]cc(C(=O)N3CCCCC3c3ccc(F)cc3)c(=O)n2n1 (centres undefined) | -1.637%
CC(C)c1nc2cc(NC(=O)Cn3ccc(=O)[nH]c3=O)ccc2o1 | -1.465%

SMILES | Percent Effect
Cc1ncsc1-c1nnc(C2CCN(Cc3ccccc3F)CC2)o1 | 106.9%
FC(F)(F)c1cc(C2CCCN(Cc3ccncc3)C2)n[nH]1 (centres undefined) | -5.824%
CC(=O)c1ccc(N2CCN(C(=O)NC(C)c3ccc(C)o3)CC2)cc1 (centres undefined) | -3.361%
Cc1cc(C(=O)OCC2CCCN2C(N)=O)c(C)o1 (centres undefined) | -25.43%
Cc1noc(C[C@@H]2COC[C@H]3CN(C(=O)C4=CCCC4)C[C@@H]23)n1 | -8.987%
CCC(=O)NC1CCCN(C(=O)Nc2cccc(COC(C)C)c2)C1 (centres undefined) | -15.38%
CC(C)(C)OC(=O)NC(C)(C)c1noc(CN2CCCCC2)n1 | 1.243%
CCCNC(=O)c1ccc(NC(=O)NC(C)c2ccccn2)cc1 (centres undefined) | -5.222%
COc1cc(C(=O)N2CCC3(CC2)Nc2ccccc2NC3=O)ccn1 | 31.29%
O=C(NCCNc1ccccn1)NC1CCOC2(CCCCC2)C1 (centres undefined) | -19.85%
Cc1cc(C)n(CC2CN(CC(=O)N3CCNC3=O)CCO2)n1 (centres undefined) | 88.91%
CC(=O)NC1CCN(c2nc(N(C)C)nc3c2CCN(C(C)=O)C3)CC1 | 3.638%
CC(C)N1CC2(CCCN(c3ncc(Cl)cc3F)C2)CCC1=O (centres undefined) | -5.351%
N[C@H]1CC[C@@H](CN2CCCn3nc(CNC(=O)C4CCC4)cc3C2)CC1 | 11.2%
COc1ccccc1C(NC(=O)NC1CC1)c1noc(C)n1 (centres undefined) | -18.96%
COCCN1CCCC(c2ncc(C(=O)N(C)C)c(C)n2)C1 (centres undefined) | 128.7%
CC(C)CCN1CCc2[nH]nc(C(=O)N3CCCC3C)c2C1.O=C(O)C(F)(F)F (centres undefined) | -10.1%
COC1CCN(CCNC(=O)NCC(C)c2cccc(C)c2)CC1 (centres undefined) | 5.114%
Cc1nc(-c2ccc(NCCc3ccc(O)cc3)nc2)[nH]c(=O)c1C | -6.931%
CCC(C)NC(=O)CCn1ccc(C)n1 (centres undefined) | 122.6%
Cc1noc(C)c1CN1C[C@@H](C(=O)O)[C@H](C(C)C)C1 | -19.42%
Cc1nc(O)cc(C2CCN(C(=O)CN(C)c3ccccc3)CC2)n1 | -2.835%
Fc1cnc(N2CCO[C@H]3[C@H](OCC4CCOCC4)CC[C@@H]32)nc1.O=C(O)C(F)(F)F | 113.1%
N#Cc1cccnc1N1CCC(Nc2ccccc2)C1 (centres undefined) | 96.82%
CC(C)C(=O)N1CC[C@@H]2CN(Cc3ccncc3)S(=O)(=O)[C@@H]2CC1 | -1.309%
Cc1cccc(C(=O)N2CCCn3cnc(CN4CCCC4=O)c3C2)n1 | 84.9%

SMILES | Percent Effect
Cc1cc(C)n(CC2CCCN2CC(=O)N(C)Cc2cnn(C)c2)n1 (centres undefined) | 3.257%
O=C(COC[C@H]1CC[C@H]2[C@H](CCN2c2ncccn2)O1)N1CCCC1.O=C(O)C(F)(F)F | -10.98%
CC(C)(C)OC(=O)N1CC(CC(=O)NCc2ccnc(C3CC3)c2)C1 | -29.57%
O=C(c1cnccn1)N1CCN(Cc2cccnc2)c2ncccc2C1 | 97.13%
Cc1nn(C)cc1-c1cncn1CCN(C)C1CCCC1.Cl | 82.1%
CN(C)CCN1CCN(C)c2nc(-c3ccccc3)ncc2C1=O | 101.9%
COCC1Cn2nnc(-c3cnn(C)c3)c2CN1Cc1ccco1.O=C(O)C(F)(F)F (centres undefined) | -7.435%
Cc1nn(C)c(C)c1OCC(=O)NCC(O)c1ccsc1 (centres undefined) | 4.904%
CCCNCC1(O)CCCN(Cc2cccc(C)c2)C1=O (centres undefined) | 20.78%
Cn1cc(C(=O)OCC(N)=O)c(-c2ccc(F)cc2F)n1 | -2.814%
Cc1nn(C)cc1-c1cc(C(=O)NCC(C)(C)c2cccc(F)c2)n[nH]1 | 113.6%
CSc1nccn1-c1cccc(C(=O)NCC2CC2)c1 | -0.4347%
Cc1nccn1CCC1CCCCN1Cc1ccncc1 (centres undefined) | 6.487%
COc1ccccc1C(=O)N1CCN(CCc2scnc2C)CC1 | -5.378%
Cc1cccc(OC2CCN(c3nc(N)nc4[nH]cnc34)CC2)c1 | -26.6%
CC(C)CNC(=O)c1cccc(Oc2ccc3nncn3n2)c1 | 96.36%
COCCN1CCN(c2ncnc3nc(C)cc(C)c23)CC1 | -19.86%
Cc1n[nH]c(C2CN(CC(=O)NCc3ccco3)CCO2)n1 (centres undefined) | 14.88%
CN(Cc1cccnc1)[C@@H]1CN(C(=O)CC2CC2)[C@@H]2CCCO[C@H]12.O=C(O)C(F)(F)F.O=C(O)C(F)(F)F | 108.9%
CN1CCC2(CCN(C(=O)c3ccccc3)CC2)C1 | -23.98%
CCc1cnc(C)nc1NC(C)C(=O)Nc1cc(F)ccc1C (centres undefined) | -2.868%
CO[C@H]1CC[C@H]2[C@H]1OCCN2Cc1ccc(F)c(F)c1.O=C(O)C(F)(F)F | 110.9%
COCCOCC(=O)NC(C#N)c1cc(Cl)cc(Cl)c1 (centres undefined) | -3.504%
Cc1n[nH]c(C)c1NC(=O)CN(CC(O)c1ccc(F)cc1)C1CC1 (centres undefined) | -1.217%
Fc1cnc(N2CCO[C@H]3[C@H](OCCN4CCCC4)CC[C@@H]32)nc1.O=C(O)C(F)(F)F | 101.9%
Cl.NCCc1cn(Cc2ccccn2)c2ccccc12 | 119.5%

From ChEMBL document CHEMBL3988442, “University of Dundee, Small-Polar-MMV Screening Library” (2021)
